Each structure is given as a SMILES string. Records with an inconclusive call do not appear. Activity calls are given as the source filed them. Calls come from the whole dose curve; as a rule, active = well fitted activation curve with a large enough effect in the signal ratio in the repeat runs (not every such curve was filed as active); inconclusive = weak or mixed curves; inactive = flat fitted curve, though single readings scatter; the % refers to the signal ratio. Residues, ends and D or L forms follow the SMILES beside them.

In PubChem BioAssay (Tox21) one finds outcome data, which are given here for 25 compounds.

The assay in a line: qHTS assay to identify small molecule agonists of H2AX (AID 1224845). As to conditions: CHO-K1 phospho-H2AX Ser139 HTRF, 3 h; series mostly up to 154 µM. An outline of the steps: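 Wild-type CHO-K1 cells, plated overnight, exposed 3hr at 37C to 15 concentrations (0.76% DMSO final). Lysed, then HTRF anti-pH2AX (S139) cryptate and anti-H2AX-d2 antibodies, 24 hr room temperature; 665/620 nm emission read.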
Consider `C[C@]12C=CC(=O)C=C1CC[C@@H]1[C@@H]2[C@@H](O)C[C@@]2(C)[C@H]1CC[C@]2(O)C(=O)CO`, for which the result was inactive. `CC(=O)NS(=O)(=O)c1ccc(N)cc1`: the result was inactive. As for `Nc1ccc(C(=O)O)cc1`, the compound was called inactive. In the case of `O=c1cc[nH]c(=S)[nH]1`, the result was inactive.

Turning to `C/C=C/c1ccc(OC)cc1`, the call was inactive.

In the case of `CCCCC1C(=O)N(c2ccccc2)N(c2ccccc2)C1=O`, the compound was called inactive.

With `Cc1ccc(C)c(OCCCC(C)(C)C(=O)O)c1`, the outcome was inactive.

Consider `O=C(O)CCC(=O)O`, for which the compound was classed as inactive. As for `CC(=O)Nc1nnc(S(N)(=O)=O)s1`, the entry is “inactive”; as for `COC(=O)[C@H](Cc1ccccc1)NC(=O)[C@@H](N)CC(=O)O` (H-Asp-Phe-OMe), “inactive”; as for `CCCC(CCC)C(=O)O`, “inactive”.

`COc1ccc2[nH]cc(CCNC(C)=O)c2c1`: the call was inactive. As for `CC(=O)OCC(COC(C)=O)OC(C)=O`, the compound was called inactive. `Cn1c(=O)c2[nH]cnc2n(C)c1=O`: the compound was called inactive. `Nc1ccc(S(=O)(=O)c2ccc(N)cc2)cc1`: the compound was classed as inactive. On to `C1N2CN3CN1CN(C2)C3`, for which the compound was classed as inactive.

As to `CCCN(CCC)S(=O)(=O)c1ccc(C(=O)O)cc1`, the result was inactive. The result for `NNC(=O)c1ccncc1` reads “inactive”; that for `Cn1cc[nH]c1=S`, “inactive”; that for `O=C1CN(/N=C/c2ccc([N+](=O)[O-])o2)C(=O)N1`, “inactive”.

For the compound `CCCCOC(=O)CC(CC(=O)OCCCC)(OC(C)=O)C(=O)OCCCC`, the outcome was inactive. The result for `CCCCC(CC)COC(=O)/C=C/c1ccc(OC)cc1` (stereo not given) reads “inactive”; that for `CC(C)(Oc1ccc(C2CC2(Cl)Cl)cc1)C(=O)O` (stereo not given), “inactive”. Turning to `OCCc1ccccc1`, the result was inactive. The result for `NC(N)=NC(=O)c1nc(Cl)c(N)nc1N` reads “inactive”.
